Measured values taken from PubChem BioAssay (NCATS).
Inconclusive results are not listed. Active and inactive are the calls of the source. The call rests on the fitted dose curve; in most records, active means well fitted curve in the direction sought with a large enough effect; inconclusive means small, poorly fitted or top-dose-only effect, or another doubt; inactive means no such curve, though single readings can be large; an effect the other way counts as inactive or inconclusive.

How the values were obtained:
NIH3T3 = experiment: qHTS assay to identify novel small-molecules to repurpose for Merkel cell carcinoma treatment (AID 1296009); conditions: MCC and control cell lines, CellTiter-Glo viability, 72 h; at 44.8 µM (top of the series) unless noted; further: nearly all actives have a fitted effect of over 60% in size
Procedure, shortened: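 Dose-response viability screen; 72 hr exposure at 37 degree celsius; CellTiter-Glo added, 10 min room temperature, luminescence read; RLUs scaled between no-cell and DMSO wells.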

C33A = experiment: Primary qHTS to identify gynecologic anti-cancer compounds using libraries of approved drugs and bioactive compounds (AID 1345084); conditions: Gynecologic cancer cell panel viability, ATPlite luminescence, 48 h; series mostly up to 57.5 µM; further: nearly all actives have a fitted effect of over 55% in size
Procedure, shortened: (§1)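 Luminescence from the ATPlite ATP-monitoring reagent indicates viable cell number; lower signal means cytotoxicity. Cells received compound 16 h after seeding and were exposed for 48 h across five concentrations.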

CAOV3 = experiment: as above; conditions: Gynecologic cancer cell panel viability, ATPlite luminescence, 48 h; series mostly up to 57.5 µM
Procedure, shortened: as §1

CASKI = experiment: as above; conditions: Gynecologic cancer cell panel viability, ATPlite luminescence, 48 h; series mostly up to 57.5 µM
Procedure, shortened: as §1

Es-2 = experiment: as above; conditions: Gynecologic cancer cell panel viability, ATPlite luminescence, 48 h; series mostly up to 57.5 µM
Procedure, shortened: as §1

HeLa = experiment: as above; conditions: Gynecologic cancer cell panel viability, ATPlite luminescence, 48 h; series mostly up to 57.5 µM
Procedure, shortened: as §1

Hek293T = experiment: as above; conditions: Gynecologic cancer cell panel viability, ATPlite luminescence, 48 h, control line for the selectivity index; series mostly up to 57.5 µM
Procedure, shortened: as §1

JEG-3 = experiment: as above; conditions: Gynecologic cancer cell panel viability, ATPlite luminescence, 48 h; series mostly up to 57.5 µM
Procedure, shortened: as §1

OV90 = experiment: as above; conditions: Gynecologic cancer cell panel viability, ATPlite luminescence, 48 h; series mostly up to 57.5 µM
Procedure, shortened: as §1

PA-1 = experiment: as above; conditions: Gynecologic cancer cell panel viability, ATPlite luminescence, 48 h; series mostly up to 57.5 µM
Procedure, shortened: as §1

SKOV3 = experiment: as above; conditions: Gynecologic cancer cell panel viability, ATPlite luminescence, 48 h; series mostly up to 57.5 µM
Procedure, shortened: as §1

Tov-21-G = experiment: as above; conditions: Gynecologic cancer cell panel viability, ATPlite luminescence, 48 h; series mostly up to 57.5 µM
Procedure, shortened: as §1

Tov112D = experiment: as above; conditions: Gynecologic cancer cell panel viability, ATPlite luminescence, 48 h; series mostly up to 57.5 µM
Procedure, shortened: as §1

Measured: Potency

CC(=O)N[C@@H](C(=O)O[C@H]1CCC(C)(C)[C@@H]2CCC3=C(COC3=O)[C@@]12C)C(C)C
inactive: all assays above

C[C@H](C(=O)NC1CCCC1)N(C(=O)Cn1nnc(-c2ccc3c(c2)OCO3)n1)C1CCCCC1
inactive: all assays above

COC(=O)c1cc(OC)cc(OC)c1C(=O)c1c(OC)cc2c(c1O)C1CCCC(C)(O2)O1 (stereo not given)
inactive: NIH3T3 inactive [at 17.4 µM] | C33A | CAOV3 | CASKI | Es-2 | HeLa | Hek293T | JEG-3 | OV90 | PA-1 | SKOV3 | Tov-21-G | Tov112D

C=C1CCC2C(C)(COC(C)=O)CCCC2(C)C1CCC(C)CC(=O)O (stereo not given)
inactive: all assays above

CCNCc1nc2c(N)nc3ccccc3c2n1CC(C)(C)O
inactive: all assays above

CCOc1cc(CC(=O)NC(CC(C)C)c2ccccc2N2CCCCC2)ccc1C(=O)O (stereo not given)
not listed: SKOV3
inactive: all other assays above

Nc1nc2c(ncn2[C@@H]2O[C@H](CO)[C@@H](O)[C@H]2O)c(=O)[nH]1
inactive: all assays above

CC(C)c1ccc(CO)cc1O[C@@H]1O[C@H](CO)[C@@H](O)[C@H](O)[C@H]1O
inactive: all assays above

C[C@H](NC(c1cccc2[nH]c(=O)c(=O)[nH]c12)P(=O)(O)O)c1ccc(Br)cc1 (stereo not given in full)
inactive: all assays above

C=CC(C)(O)C(O)CC1C(C)(O)C(O)C(O)C2C(C)(C)CCCC21C (stereo not given)
inactive: all assays above

COc1cc(Nc2nc3ccccc3nc2NS(=O)(=O)c2ccc(NC(=O)c3ccc(OC)c(C)c3)cc2)cc(OC)c1
inactive: all assays above

C[C@H](CCC(=O)O)[C@H]1CC[C@H]2[C@@H]3C[C@H](O)[C@@H]4C[C@H](O)CC[C@]4(C)[C@H]3CC[C@]12C
inactive: all assays above
